# Assay outcomes (PubChem)
# GLP1R cytotox – cytotoxicity counter-screen for GLP-1 receptor inverse agonists | HEK293 cAMP-luciferase reporter cells, luminescence, 24 h | Potency, µM (doses to about 38.3 µM), without a hit: at the top dose activity change, negative = inhibition, most hits filed as inhibitors | actives 0.13% (n = 410,000) | AID 624418;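 further: loss of luciferase light is scored as toxicity; on the % scale 0 is the no-effect control and ±100 the full control effect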
#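 Luminescence readout: signal drop marks cytotoxicity. Plated cells grew 12 h at 37 °C, 5% CO2, received 23 nL compound for 24 h, then got luciferase reagent, read after 12 min at RT.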
# GLP-1R inv ag – acts as inverse agonist at human GLP-1 receptor | P43220 | HEK293 GLP-1R CRE-luciferase, luminescence, 24 h; GLP-1R form is constitutively active | Potency, µM (top dose mostly 38.3 µM), for inactives: at the highest dose activity change, negative = inhibition, usual class: inhibitors | actives 1.6% (n = 410,000) | AID 624417; further: on the % scale 0 is the no-effect control and ±100 the full control effect; nearly all actives have a fitted effect of over 55% in size
#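 HEK293 cells stably co-expressing a cAMP-responsive luciferase reporter and constitutively active GLP-1R were seeded, incubated 12 h, then exposed to compounds for 24 h at 37 C. Luminescence was read 12 min after detection reagent; inverse agonists lower signal.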
# GLP1R ag – agonists of human GLP-1 receptor | P43220 | Potency, µM (top dose mostly 45.6 µM), without a hit: at the highest dose activation, hits mostly activators | HEK293 GLP-1R CRE-luciferase, luminescence, 4-6 h; cells express a hypersensitive GLP-1R form | actives 0.007% (n = 380,000); further: % of control where 0% means no effect
# PTHR1 agonist – activates the human parathyroid hormone receptor PTHR1 | Q03431 | HEK293 GP2 PTHR1 cells, GloSensor cAMP luminescence, 1 h | Potency, µM (top dose mostly 115 µM), inactives show top-dose activation, actives largely listed as activators | actives 0.075% (n = 410,000); further: nearly all actives have a fitted effect of over 55% in size
#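 HEK-293-derived GP2 cells expressing PTHR1 and a GloSensor cAMP reporter, 3,000/well, plated overnight, given luciferin plus IBMX (each 0.5 mM as added) for 1 h at 37 °C, then compound for 1 h at 37 °C. Luminescence was read after 15 min at room temperature.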
# RGS4 inh – blocks human RGS4-accelerated GTP hydrolysis. Transcreener GDP fluorescence polarization, RGS4-accelerated GTP hydrolysis. actives 0.039% (n = 390,000). Potency, µM (titrated, usually from 114 µM), without a hit: top-dose activity change, negative = inhibition, most hits filed as inhibitors. AID 504845. P49798; further: on the % scale 0 is the no-effect control and ±100 the full control effect; nearly all actives have a fitted effect of over 75% in size
#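 MLSMR compounds (23 nl, pin-transferred) preincubated 10 min at room temperature with a 500nM (2x) first reagent, then RGS4 at 900nM (2x) plus Transcreener GDP mix added; fluorescence polarization (620/688 nm) read before and after 90 min at 30 °C.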
# GCN5L2 inh – inhibitors of human GCN5L2 histone acetyltransferase; Q92830; GCN5L2 HAT assay, ThioGlo1 CoA-SH fluorescence; Potency, µM (doses to about 58.9 µM), for inactives: at the highest dose activity change, negative = inhibition, hits mostly inhibitors; actives 0.21% (n = 390,000); AID 504327; further: on the % scale 0 is the no-effect control and ±100 the full control effect
# Target sequence (Q92830 whole entry, looked up): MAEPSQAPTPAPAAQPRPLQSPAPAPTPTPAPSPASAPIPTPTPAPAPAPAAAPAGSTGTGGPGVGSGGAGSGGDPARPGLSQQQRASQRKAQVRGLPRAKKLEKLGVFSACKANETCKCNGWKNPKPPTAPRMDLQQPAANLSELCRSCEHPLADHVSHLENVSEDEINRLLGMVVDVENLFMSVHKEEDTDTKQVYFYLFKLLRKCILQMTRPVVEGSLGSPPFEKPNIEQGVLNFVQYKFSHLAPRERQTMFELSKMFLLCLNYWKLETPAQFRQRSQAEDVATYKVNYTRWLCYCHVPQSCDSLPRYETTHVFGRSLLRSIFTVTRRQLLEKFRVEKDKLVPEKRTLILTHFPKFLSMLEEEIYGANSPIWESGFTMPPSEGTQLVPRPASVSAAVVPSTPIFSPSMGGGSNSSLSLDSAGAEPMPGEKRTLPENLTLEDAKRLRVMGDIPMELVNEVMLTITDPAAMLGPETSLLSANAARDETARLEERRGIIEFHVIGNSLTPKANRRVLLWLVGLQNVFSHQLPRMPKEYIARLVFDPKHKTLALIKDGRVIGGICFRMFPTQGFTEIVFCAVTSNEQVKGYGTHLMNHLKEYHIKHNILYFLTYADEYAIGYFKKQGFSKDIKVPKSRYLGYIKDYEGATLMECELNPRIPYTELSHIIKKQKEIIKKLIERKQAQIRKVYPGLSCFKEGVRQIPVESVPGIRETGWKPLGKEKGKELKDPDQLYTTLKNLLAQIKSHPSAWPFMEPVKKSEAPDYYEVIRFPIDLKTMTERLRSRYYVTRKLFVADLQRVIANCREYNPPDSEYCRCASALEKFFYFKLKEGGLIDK
#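 Titration-based screen in which CoA formation is detected via maleimide probe ThioGlo1 (50uM) turning fluorescent on thiol reaction; substrates H3(1-25) 75uM and acetyl-CoA 70uM, GCN5L2 20nM, 20 min incubation at room temperature.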
# * marks the source's active call; other numbers are inactive results; i = inactive; ? = inconclusive; nt = not tested or not shown; ! = not confirmed by another sample; [ ] = dose if it differs, or a comment. Shown are actives, neighbours in structure and some others; about 1.8% of the full set was active somewhere. The call rests on the fitted dose curve; in most records, active means well fitted curve in the direction sought with a large enough effect; inconclusive means small, poorly fitted or top-dose-only effect, or another doubt; inactive means no such curve, though single readings can be large; an effect the other way counts as inactive or inconclusive. Potency means the concentration at half of the fitted maximal effect.
SMILES,GLP1R cytotox,GLP-1R inv ag,GLP1R ag,PTHR1 agonist,RGS4 inh,GCN5L2 inh
CC(NCC(O)COc1ccc2ccccc2c1)c1ccccc1 (stereo not given),?,2.8µM*,10%,-8%,8%,-1%
Cc1ccccc1C(=O)OCc1cnc(Cl)s1,6%,-2%,6%,-30%,36%,-9%
CSc1ncccc1C(=O)OCc1cccc([N+](=O)[O-])c1,-15%,6%,?,-32%,-2%,-3%
CC1(C)CC(NC2C3CC4CC(C3)CC2C4)CC(C)(C)N1 (stereo not given),?,3.2µM*,6%,i,7%,-9%
COC(=O)c1[nH]c2cc(OC)ccc2c1NC(=O)CN1CCN(c2cccc(C)c2)C(C)C1 (stereo not given),?,8.9µM*,-8%,-6%,-6%[11.4 µM],-14%
CN1CCC(N(C)S(=O)(=O)c2ccc(NC(=O)COc3ccc(F)cc3)cc2)CC1,14%,?,-1%,i,-4%,-13%
COc1ccc(-c2cn3cccnc3n2)cc1NC(=O)COc1ccccc1,-23%,-9%,nt,i,-10%,-24%
COc1ccc(-n2nc3c(N4CCC(C(=O)NCCc5ccccc5)CC4)nnc(C)c3c2C)cc1,-1%,5%,nt,-11%,8%,-3%
O=C(/C=C/c1cccc([N+](=O)[O-])c1)NCCSCc1ccc(Cl)cc1,-20%,10µM*,12%,-25%,-7%,-10%
Cc1ccc(S(=O)(=O)SC/C=C/CSS(=O)(=O)c2ccc(C)cc2)cc1,-22%,-6%,-8%,i,-130%,nt
Cc1[nH]nc2ncc(C(=O)c3ccccc3O)cc12,-5%,10µM*,-11%,?,-6%,-9%
O=C(CSc1nc2ccccc2nc1Cc1ccc(Cl)cc1)N1CCCCC1,0%,10µM*,nt,-7%,14%,-12%
c1ccc(-c2ccc(-c3cnc4n3CCCCC4)cc2)cc1,?,5µM*,-1%,-12%,-6%,-4%
CC(C)(C)c1nn(-c2ccccc2)c2[nH]c(=O)c(CNc3ccc4c(c3)OCCO4)cc12,-20%,?,3%,-21%[57.5 µM],-33%,35µM*
O=S(=O)(c1ccc(Cl)c(NC(=S)N/N=C/c2c(F)cccc2F)c1)N1CCOCC1,?,2.5µM*,15%,-3%,2%,-16%
CN[C@H]1C[C@H]2c3[nH]c4ccc(-c5cccc(C)c5)cc4c3CCN2C[C@H]1[C@H](C)O,?,11µM*,-6%,1%,nt,nt
CC1=Nc2cc(C(=O)NC3CCC(C)CC3)ccc2Sc2c(C)ccc(C)c21 (stereo not given),?,0.79µM*,20%,-4%,25%,-3%
CC(C)Oc1ccc(S(=O)(=O)N2CCOCC2)cc1NC(=O)CSC(=S)N1CCCC1,-22%,34%,20%,-11%,nt,nt
C/C(=C\C(=O)OCCCCCCCCC(=O)O)C[C@@H]1OCC(C[C@H]2O[C@H]2[C@@H](C)[C@H](C)O)[C@@H](O)[C@H]1O (stereo not given in full),nt,nt,nt,nt,nt,30%
CN(C)CCCn1c(SCC(=O)Nc2nc(-c3cccc(Br)c3)cs2)nc2ccccc2c1=O,?,11µM*,10%,i,-26%,39%
O=c1c2ncn([C@@H]3O[C@@H]4COP(=O)(O)O[C@H]4[C@H]3O)c2nc2[nH]c(-c3ccccc3)cn12,nt,nt,nt,nt,nt,8%
Cc1cccc(N(C(=O)c2csnn2)C(C(=O)NCc2ccccc2)c2ccc(C)o2)c1 (stereo not given),-9%,?,12%,i,1%,-3%
O=[N+]([O-])c1cnc(Sc2ccncn2)c([N+](=O)[O-])c1,?,-4%,-4%,i,nt,nt
CC1CN(CC(=O)Nc2cccc(C(=O)Nc3cccc(C(F)(F)F)c3)c2)CC(C)O1 (stereo not given),-23%,?,3%,-11%[57.5 µM],35%[11.4 µM],-5%
COc1ccc(CNC(=O)C2(c3cccs3)CCOCC2)cc1,-4%,-6%,nt,i,4%,0%
SMILES,GLP1R cytotox,GLP-1R inv ag,GLP1R ag,PTHR1 agonist,RGS4 inh,GCN5L2 inh
Cc1cc(C)c2c(ccc3ccccc32)n1,-4%,17%,3%,-23%,24%,nt
CCOC(=O)CC(=O)CSc1nc2cc(C)ccc2cc1C,-5%,10µM*,20%,-22%,-29%,-1%
Cc1cccc(C)c1-n1nnnc1C1(C)CCC(=O)N1Cc1cccc(C(F)(F)F)c1 (stereo not given),-7%,-5%,4%,-20%,nt,nt
S=C(Nc1ccc(Cl)cc1)c1nc2ccccc2s1,-32%,20%,17%,-16%,14%,1%
Cc1cc(C)n2c(=S)[nH]nc2n1,9%,2%,0%,-1%,-54%[11.4 µM],25µM*
CN(CC(=O)Nc1ccc(F)cc1)C(=O)c1cc2c(s1)CCCCC2,-16%,10µM*,19%,-18%,8%,0%
CSc1ccccc1C(=O)NCCOc1cccc(C)c1,-15%[0.307 µM],?,5%,-19%,4%,0%
COc1ccc(Br)cc1/C=C/C(=O)c1ccc(NC(C)=O)cc1,-11%,5µM*,-38%,-18%,-32%,-2%
COC(C(=O)C(O)C(C)O)C1Cc2cc3cc(OC4CC(OC5CC(O)C(O)C(C)O5)C(O)C(C)O4)c(C)c(O)c3c(O)c2C(=O)C1OC1CC(OC2CC(OC3CC(C)(O)C(O)C(C)O3)C(O)C(C)O2)C(O)C(C)O1 (stereo not given),nt,nt,nt,nt,nt,0%
COc1ccc(Br)cc1CNC(=O)C1CCN(c2nnc(-n3cccc3CNc3ccc(C)cc3)s2)CC1,1%,?,nt,i,21%,-7%
Cc1cccn2c(=O)cc(COc3ccc(NC(=O)c4cccc(F)c4)cc3)nc12,30%,7%,nt,?,7%,15%
Cc1ccc(S(=O)(=O)c2ccc(C)cc2)cc1,-22%,-6%,-8%,i,14%,-6%
CCCNC(=O)C(Cc1ccccc1C)NC(=O)c1ccc(C#N)cc1 (stereo not given),2.5µM*,20%,5%,-23%,12%,1%
Cc1cc(Nc2cccc(C(F)(F)F)c2)nc2ccc(NC(=O)c3cccc(Cl)c3)cc12,?,2.8µM*,-17%,-8%,16%,-17%
CC(C)(C)c1ccc(S(=O)(=O)/C=C\C#N)cc1,nt,nt,nt,nt,-163%[56.9 µM],28µM*
